Records with an inconclusive call do not appear. A call without a number means that no potency is given here. Values without a mark were called inactive. Calls of active or inactive are those of the source. Calls follow the shape of the dose curve; as a rule, active = well fitted inhibition curve with a large enough effect; inconclusive = small, poorly fitted or top-dose-only effect; inactive = flat fitted curve, though single readings scatter.
Columns and labels:
ECU = assay: qHTS profiling for inhibitors of Plasmodium falciparum proliferation (AID 504749); settings: P. falciparum in erythrocytes, SYBR Green DNA, 72 h; series mostly up to 28.7 µM
Outline: (§1)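 In a 72 h erythrocytic culture (37 C, humidified, 5% CO2) at 2.5% hematocrit and 0.3% starting parasitemia, compounds were tested; SYBR Green I in detergent lysis buffer stained parasite DNA overnight.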

FAB9 = assay: as above; settings: P. falciparum in erythrocytes, SYBR Green DNA, 72 h; series mostly up to 28.7 µM
Outline: as §1

GB4 = assay: as above; settings: P. falciparum in erythrocytes, SYBR Green DNA, 72 h; series mostly up to 28.7 µM
Outline: as §1

HB3 = assay: as above; settings: P. falciparum in erythrocytes, SYBR Green DNA, 72 h; series mostly up to 28.7 µM
Outline: as §1

ICS = assay: as above; settings: P. falciparum in erythrocytes, SYBR Green DNA, 72 h; series mostly up to 28.7 µM
Outline: as §1

JCK = assay: as above; settings: P. falciparum in erythrocytes, SYBR Green DNA, 72 h; series mostly up to 28.7 µM
Outline: as §1

N140 = assay: as above; settings: P. falciparum in erythrocytes, SYBR Green DNA, 72 h; series mostly up to 28.7 µM
Outline: as §1

P93_24 = assay: as above; settings: P. falciparum in erythrocytes, SYBR Green DNA, 72 h; series mostly up to 28.7 µM
Outline: as §1

P94_40 = assay: as above; settings: P. falciparum in erythrocytes, SYBR Green DNA, 72 h; series mostly up to 28.7 µM
Outline: as §1

PAD = assay: as above; settings: P. falciparum in erythrocytes, SYBR Green DNA, 72 h; series mostly up to 28.7 µM
Outline: as §1

PC15 = assay: as above; settings: P. falciparum in erythrocytes, SYBR Green DNA, 72 h; series mostly up to 28.7 µM
Outline: as §1

PC26 = assay: as above; settings: P. falciparum in erythrocytes, SYBR Green DNA, 72 h; series mostly up to 28.7 µM
Outline: as §1

PC49 = assay: as above; settings: P. falciparum in erythrocytes, SYBR Green DNA, 72 h; series mostly up to 28.7 µM
Outline: as §1

SC27B = assay: as above; settings: P. falciparum in erythrocytes, SYBR Green DNA, 72 h; series mostly up to 28.7 µM
Outline: as §1

TAB109 = assay: as above; settings: P. falciparum in erythrocytes, SYBR Green DNA, 72 h; series mostly up to 28.7 µM
Outline: as §1

TAB113 = assay: as above; settings: P. falciparum in erythrocytes, SYBR Green DNA, 72 h; series mostly up to 28.7 µM
Outline: as §1

TAB165 = assay: as above; settings: P. falciparum in erythrocytes, SYBR Green DNA, 72 h; series mostly up to 28.7 µM
Outline: as §1

W2 = assay: as above; settings: P. falciparum in erythrocytes, SYBR Green DNA, 72 h; series mostly up to 28.7 µM
Outline: as §1

CRL-7250 = normal cell line; assay: Cytotoxic Profiling of Annotated Libraries Using Quantitative High-Throughput Screening (AID 1296008); settings: Five cell lines viability, CellTiter-Glo ATP luminescence, 48-72 h; max response: active compounds read low
Outline: (§2)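 Cytotoxicity was measured as CellTiter-Glo ATP luminescence, read after 10 min at room temperature. Compound treatment of the cells lasted 48 or 72 hr at 37 degrees Celsius in a qHTS format.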

HEK293 = assay: as above; settings: Five cell lines viability, CellTiter-Glo ATP luminescence, 48-72 h; max response: active compounds read low
Outline: as §2
Also: nearly all actives have a fitted effect of over 60% in size.
Potency is read from the fitted curve at half-maximal effect.

COP(=S)(OC)Oc1ccc(Sc2ccc(OP(=S)(OC)OC)cc2)cc1
Potency (ECU): inactive
Potency (FAB9): inactive
Potency (GB4): inactive
Potency (HB3): inactive
Potency (ICS): inactive
Potency (JCK): inactive
Potency (N140): inactive
Potency (P93_24): inactive
Potency (P94_40): inactive
Potency (PAD): inactive
Potency (PC15): inactive
Potency (PC26): inactive
Potency (PC49): inactive
Potency (SC27B): inactive
Potency (TAB109): inactive
Potency (TAB113): inactive
Potency (TAB165): inactive
Potency (W2): inactive
max response (CRL-7250): -0.305%
max response (HEK293): 3.86%

CC[C@]1(O)CC[C@H]2[C@@H]3CCC4=CCCC[C@@H]4[C@H]3CC[C@@]21C
Potency (ECU): inactive
Potency (FAB9): inactive
Potency (GB4): inactive
Potency (HB3): inactive
Potency (JCK): inactive
Potency (P94_40): 11.2 µM (active)
Potency (PC15): inactive
Potency (PC26): inactive
Potency (PC49): inactive
Potency (TAB109): inactive
max response (CRL-7250): -110%
max response (HEK293): -119%

OC(O)C(Cl)(Cl)Cl
Potency (ECU): inactive
Potency (FAB9): inactive
Potency (GB4): inactive
Potency (HB3): inactive
Potency (ICS): inactive
Potency (JCK): inactive
Potency (N140): inactive
Potency (P93_24): inactive
Potency (P94_40): inactive
Potency (PAD): inactive
Potency (PC15): inactive
Potency (PC26): inactive
Potency (PC49): inactive
Potency (SC27B): inactive
Potency (TAB109): inactive
Potency (TAB113): inactive
Potency (TAB165): inactive
max response (CRL-7250): -3.66%
max response (HEK293): -2.43%

Cc1ccc(N=CN(C)C=Nc2ccc(C)cc2C)c(C)c1
Potency (ECU): inactive
Potency (FAB9): inactive
Potency (GB4): inactive
Potency (HB3): inactive
Potency (ICS): inactive
Potency (JCK): inactive
Potency (N140): inactive
Potency (P93_24): inactive
Potency (P94_40): inactive
Potency (PAD): inactive
Potency (PC15): inactive
Potency (PC26): inactive
Potency (PC49): inactive
Potency (SC27B): inactive
Potency (TAB109): inactive
Potency (TAB113): inactive
Potency (TAB165): inactive
Potency (W2): inactive
max response (CRL-7250): -6.67%

CN1C(=O)CN=C(c2ccccc2)c2cc([N+](=O)[O-])ccc21
Potency (ECU): inactive
Potency (FAB9): inactive
Potency (GB4): inactive
Potency (ICS): inactive
Potency (JCK): inactive
Potency (N140): inactive
Potency (P93_24): inactive
Potency (P94_40): inactive
Potency (PAD): inactive
Potency (PC15): inactive
Potency (PC26): inactive
Potency (PC49): inactive
Potency (SC27B): inactive
Potency (TAB109): inactive
Potency (TAB113): inactive
Potency (TAB165): inactive
Potency (W2): inactive
outcome (CRL-7250): inactive
max response (HEK293): -10%

CCC(OC(C)=O)C(CC(C)NC)(c1ccccc1)c1ccccc1 (stereo unspecified)
Potency (CRL-7250): 43.7 µM (active)
Potency (HEK293): 31 µM (active)

NC(=O)OCCCc1ccccc1
Potency (ECU): inactive
Potency (FAB9): inactive
Potency (GB4): inactive
Potency (HB3): inactive
Potency (ICS): inactive
Potency (JCK): inactive
Potency (N140): inactive
Potency (P93_24): inactive
Potency (P94_40): inactive
Potency (PAD): inactive
Potency (PC15): inactive
Potency (PC26): inactive
Potency (PC49): inactive
Potency (SC27B): inactive
Potency (TAB109): inactive
Potency (TAB113): inactive
Potency (TAB165): inactive
Potency (W2): inactive
outcome (CRL-7250): inactive
max response (HEK293): 3.07%

Nc1ccc(Cl)cc1C(=O)c1ccccc1F
max response (CRL-7250): -4.36%
max response (HEK293): -6.5%

CCN(Cc1ccc(Cl)nc1)/C(=C/[N+](=O)[O-])NC
Potency (ECU): inactive
Potency (FAB9): inactive
Potency (GB4): inactive
Potency (HB3): inactive
Potency (ICS): inactive
Potency (JCK): inactive
Potency (N140): inactive
Potency (P93_24): inactive
Potency (P94_40): inactive
Potency (PAD): inactive
Potency (PC15): inactive
Potency (PC26): inactive
Potency (PC49): inactive
Potency (SC27B): inactive
Potency (TAB109): inactive
Potency (TAB113): inactive
Potency (TAB165): inactive
max response (CRL-7250): -14.2%
outcome (HEK293): inactive

NCc1cccnc1
Potency (ECU): inactive
Potency (FAB9): inactive
Potency (GB4): inactive
Potency (HB3): inactive
Potency (ICS): inactive
Potency (JCK): inactive
Potency (N140): inactive
Potency (P93_24): inactive
Potency (P94_40): inactive
Potency (PAD): inactive
Potency (PC15): inactive
Potency (PC26): inactive
Potency (PC49): inactive
Potency (SC27B): inactive
Potency (TAB109): inactive
Potency (TAB113): inactive
Potency (TAB165): inactive
Potency (W2): inactive
max response (CRL-7250): -13.7%
max response (HEK293): -4.51%

CNC(=O)NC(O)C(Cl)(Cl)Cl (stereo unspecified)
Potency (ECU): inactive
Potency (FAB9): inactive
Potency (GB4): inactive
Potency (HB3): inactive
Potency (ICS): inactive
Potency (JCK): inactive
Potency (N140): inactive
Potency (P93_24): inactive
Potency (P94_40): inactive
Potency (PAD): inactive
Potency (PC15): inactive
Potency (PC26): inactive
Potency (PC49): inactive
Potency (SC27B): inactive
Potency (TAB109): inactive
Potency (TAB113): inactive
Potency (TAB165): inactive
Potency (W2): inactive
max response (CRL-7250): 2.85%
max response (HEK293): 2.62%

CN1C[C@@H](NS(=O)(=O)N(C)C)C[C@@H]2c3cccc4c3c(cn4C)C[C@H]21
Potency (ECU): inactive
Potency (FAB9): inactive
Potency (GB4): inactive
Potency (HB3): inactive
Potency (JCK): inactive
Potency (N140): inactive
Potency (PAD): inactive
Potency (PC15): inactive
Potency (PC26): inactive
Potency (PC49): inactive
Potency (SC27B): inactive
Potency (TAB113): inactive
outcome (CRL-7250): inactive
max response (HEK293): -5.36%

— PubChem BioAssay (NCATS)
